Many of the other results were omitted from the sample, so hits are more common in it than they were.
Shiga toxin inh = A qHTS for Small Molecule Inhibitors of Shiga Toxin. Vero cells, Shiga toxin protein synthesis inhibition reporter. inhibition, % at 38.7 µM. 290,000 compounds, 9.2% hits; in the data active means inhibition mostly above about 28%, no sharp cut-off; inactive means mostly below about 43%; further: 0% is about no effect
LmPK inhibitor = qHTS Assay for Inhibitors of Leishmania Mexicana Pyruvate Kinase (LmPK); Potency, µM (titrated, usually from 57.5 µM), inactives show top-dose activity change, negative = inhibition, most hits filed as inhibitors; Q27686; 290,000 compounds, 0.37% hits; purified LmPK, Kinase-Glo ATP luminescence, 1 h; further: potency means the concentration at half of the fitted maximal effect; on the % scale 0 is the no-effect control and ±100 the full control effect
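Screened at intermediate enzyme activity to detect both inhibitors and activators: LmPK at 0.1 nM, with a 0.5 nM enzyme column as activation reference. PEP 0.5 mM, ADP 0.1 mM; ATP detected by luminescence after 1 h.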
Cycloheximide cs = Cycloheximide Counterscreen for Small Molecule Inhibitors of Shiga Toxin; AID 2314, 2010; cell reporter, cycloheximide protein synthesis inhibition counterscreen; max response, %; 300,000 compounds, 12% hits; in the data active means max response mostly above about 13%, no sharp cut-off; inactive means mostly below about 14%; further: read at 38.3 µM for the half of the compounds with a filed dose; 0% is about no effect
Giardia FBPA inh = qHTS Assay for Inhibitors of Fructose-1,6-bisphosphate Aldolase from Giardia Lamblia. A8B2U2. purified Giardia FBPA. Potency, µM (highest dose often 59.6 µM), for the others: at the top dose activity, negative = inhibition, most hits filed as inhibitors. 290,000 compounds, 0.71% hits; further: potency means the concentration at half of the fitted maximal effect; on the % scale 0 is the no-effect control and ±100 the full control effect; nearly all actives have a fitted effect of over 55% in size
Target sequence (A8B2U2 whole entry, looked up): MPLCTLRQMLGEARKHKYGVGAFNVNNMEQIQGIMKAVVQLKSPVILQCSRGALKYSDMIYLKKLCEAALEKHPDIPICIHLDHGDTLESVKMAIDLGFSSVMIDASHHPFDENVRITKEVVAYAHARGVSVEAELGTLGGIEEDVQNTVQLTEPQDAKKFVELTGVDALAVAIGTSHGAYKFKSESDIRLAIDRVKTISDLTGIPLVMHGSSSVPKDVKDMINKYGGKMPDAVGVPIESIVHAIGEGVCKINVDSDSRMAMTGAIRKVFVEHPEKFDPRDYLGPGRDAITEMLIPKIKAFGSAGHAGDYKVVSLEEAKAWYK
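Giardia FBPA (40 nM reagent) was preincubated 10 min at RT with compound (up to 57.5 uM final), then substrate plus GAPDH/TPI/NAD/arsenate coupling system with diaphorase/resazurin was added; resorufin fluorescence (525/598 nm) was read after 20 min.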
TbPYK inhibitor = qHTS of Trypanosoma Brucei Inhibitors. pyruvate kinase (Trypanosoma brucei), Q57TT1. TbPYK enzyme, Kinase-Glo Plus ATP luminescence, 45 min. Potency, µM (doses to about 76.8 µM), for the others: at the top dose activity, negative = inhibition, hits mostly inhibitors. 410,000 compounds, 0.12% hits. AID 624173, 2012; further: potency means the concentration at half of the fitted maximal effect; on the % scale 0 is the no-effect control and ±100 the full control effect; nearly all actives have a fitted effect of over 50% in size
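Glycolytic pyruvate kinase of T. brucei was incubated with substrate, test compound and 130 uM ADP for 45 minutes at room temperature. Luminescent Kinase-Glo Plus signal was measured after 10 minutes.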
Sm TGR inh = qHTS Assay for the Inhibitors of Schistosoma Mansoni Peroxiredoxins; 360,000 compounds, 3% hits; AID 485364, 2010; Potency, µM (series often up to 114 µM), without a hit: top-dose activity change, negative = inhibition, actives largely listed as inhibitors; purified TGR, DTNB reduction, TNB absorbance 405 nm; further: potency means the concentration at half of the fitted maximal effect; on the % scale 0 is the no-effect control and ±100 the full control effect; nearly all actives have a fitted effect of over 60% in size
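Kinetic colorimetric format: TGR-catalysed, NADPH-driven DTNB reduction monitored via TNB absorbance. Enzyme dispensed at 20 nM; compound exposure 15 min at room temperature before reaction start.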
* marks the source's active call; other numbers are inactive results; u = inconclusive; x = no result given; + = active, no number; [ ] = remark or other dose. Unless noted, the call rests on the fitted dose curve; in most records, active means well fitted curve in the direction sought with a large enough effect; inconclusive means small, poorly fitted or top-dose-only effect, or another doubt; inactive means no such curve, though single readings can be large; an effect the other way counts as inactive or inconclusive.

SMILES	Shiga toxin inh	LmPK inhibitor	Cycloheximide cs	Giardia FBPA inh	TbPYK inhibitor	Sm TGR inh
Cc1c(O)ccc(/C(Cc2ccc3ccccc3n2)=N\N)c1O	68*	-10%	29*	-8%	-3%	-15%
COc1ccc(-c2cn3nc(C)c(C)nc3n2)cc1OC	x	x	x	x	0%	-26%
COc1ccc(NC(=O)NCc2ccc3c(c2)OCO3)cc1OC	17	-4%	-2	-4%	-6%	-5%
Cc1nc2ccc(NC(=O)N(C(C)C)C(C)C)cc2s1	53*	-1%	35*	-11%	-8%	0%
CCN1CCN(C(c2ccccc2)c2sc3nc(-c4ccco4)nn3c2O)CC1 (configuration not stated)	x	x	x	x	-8%	5%
CCOc1ccc(C(C)=O)cc1COC(=O)c1cccnc1SC	-5	0%	-1	0%	1%	-3%
CC1=C/C(=N\NC(=S)NCc2ccccc2)CC1	56*	0%	26*	2%	-1%	-9%
CCC1(c2ccc(OC)cc2)NC(=O)N(C)C1=O (configuration not stated)	12	x	-8	2%	x	x
Cc1cccc(/C=C/C(=O)c2ccc([N+](=O)[O-])o2)c1	x	x	x	x	0%	1.6µM*
COCC(=O)Nc1ccc(-c2cn3cccnc3n2)cc1	36	-10%	27*	0%	3%	6%
O=C(Nc1ccc2ccccc2c1)c1ccc2[nH]c(=O)c(=O)[nH]c2c1	15	-2%	4	-5%	-7%	-7%
Cn1c(=O)n(C)c2cc(NC(=O)CCl)ccc21	12	1%	23*	4%	-5%	18µM*
COc1cccc(C(=O)c2cn(CC(=O)Nc3ccc4c(c3)OCCO4)c3nc(C)ccc3c2=O)c1	x	x	x	x	3%	-8%
C/C(=C\C(=O)c1cccnc1)Nc1ccc(O)cc1	26*	5%	28*	u	-6%	-21%
C/C(=N\NC(=O)c1cc(C)[nH]n1)c1ccc(-c2ccccc2)cc1	55*	4%	9	8%	-8%	0%
COc1ccccc1N(C)C(=O)Cn1c(=O)oc2cc(S(=O)(=O)N3CCCC3)ccc21	x	x	x	x	-9%	4%
CC(C)CCNC(=O)CSc1nc2ccsc2c(=O)n1NC(=O)c1ccccc1	13	0%	26*	30%	6%	-23%
CC(C)(C)NC(=O)Nc1ccc2nccnc2c1	88*	2%	29*	u	4%	-5%
COn1c(=O)c(=O)n(O)c2ccccc21	6	10%	1	-16%	-5%	0%
O=C(NC1CCc2ccccc21)c1cc(COc2ccc(F)cc2F)on1 (configuration not stated)	29	6%	-3	-4%	3%	0%
CC(C)COC(=O)N(C)C[C@@H]1OCc2cnnn2CCCC(=O)N([C@H](C)CO)C[C@@H]1C	x	x	x	x	-5%	x
c1cc(CNC2=NCCCCC2)ccn1	-7	4%	-3	0%	-3%	44%
COc1ccc(N2CC(=O)N(c3ccccc3)C2=S)cc1	32	2%	27*	1%	-14%	-2%
OCC1CCCN(C(=S)Nc2ccc(Oc3ccccc3)cc2)C1 (configuration not stated)	80*	1%	43*	-21%	-16%	-11%
CCC(=O)N/N=C/c1ccc(-c2ccc([N+](=O)[O-])cc2)o1	-7	0%	8	-2%	-4%	0%
SMILES	Shiga toxin inh	LmPK inhibitor	Cycloheximide cs	Giardia FBPA inh	TbPYK inhibitor	Sm TGR inh
CCOC(=O)C(NC(=O)CC(C)C)(Nc1sc(C)c(CC)c1C#N)C(F)(F)F (configuration not stated)	-2	1%	-2	0%	-6%	-24%
Cc1ccc(C(=O)N/N=C\c2ccc(-c3ccc(Cl)c(Cl)c3)o2)cn1	7	3%	1	0%	-6%	34%
CCCC[C@@H]1C[C@H]1C(NC(=O)c1cccs1)c1ccccc1C(F)(F)F (some centres not stated)	x	x	x	-8%	x	x
Cc1ccccc1CNCCSc1nnnn1-c1ccccc1	x	x	x	x	-10%	7%
OCCOc1ccc(C2=NCCO2)cc1	58	-10%	15*	8%	1%	-5%
CCOc1ccc(CC(=O)C2C(=O)CCCC2=O)cc1OCC	-11	2%	-1	-19%	-18%	32µM*
CCOC(=O)C1(Cc2ccccc2C)CCCN(C(=O)COC)C1 (configuration not stated)	41*	-3%	23*	11%	2%	u
Cc1ccc2nc(-c3ccc(NC(=O)CN(c4ccccc4C)S(C)(=O)=O)cc3)sc2c1	95*	0%	61*	-4%	1%	5%
COc1ccccc1CCNC(=O)C(=O)NCC(c1cccs1)S(=O)(=O)c1cccs1 (configuration not stated)	x	x	x	x	-8%	u
Cc1ccc(CNC(=O)c2nnn(CC(=O)Nc3cccc(C)c3C)c2N)cc1	6	-1%	10	-5%	-1%	-7%
COc1ccc(S(=O)(=O)NNC(=O)c2cc3cc4ccccc4nc3s2)cc1	3	4%	8	-8%	0%	0%
Cc1ccc(C)c(NC(=O)Cn2nc(C)c3nn(-c4ccc(Cl)cc4)c(C)c3c2=O)c1	x	x	x	x	3%	4%
CC1Sc2ccc(S(=O)(=O)N3CCC(C(=O)Nc4ccc(Cl)cc4)CC3)cc2NC1=O (configuration not stated)	-3	-4%	-11	x	-24%	-6%
Clc1ccc(-c2nnc(-c3ccc(Br)o3)o2)c(Cl)c1	30	-2%	15*	4%	5%	11%[11.4 µM]
CCOCCCNS(=O)(=O)c1ccccc1	-1	-4%	-3	1%	3%	6%
C[C@@H]1c2ccccc2N2C[C@H](Cc3ccc(C(=O)c4ccccc4)cc3)C[C@@H]12	x	x	x	x	2%	x
O=C(COC(=O)C1CC(=O)N(Cc2ccco2)C1)c1ccc(OC(=O)c2ccccc2)cc1 (configuration not stated)	72*	0%	33*	-1%	-6%	25µM*
O=C(COC(=O)c1ccc2ccccc2n1)c1ccccc1	52	5%	46*	8%	-1%	8%
COc1ccc(CNC(=O)c2ccc(Br)cc2)cc1	63	3%	13*	1%	x	17%
CCc1nc2ccc(C(=O)NCC3CCCCC3)cn2c1N(CCC(C)C)CCN(C)C	x	x	x	x	-7%	x
O=C(NNC(=O)c1ccccc1Cl)c1ccccc1Cl	17	-9%	18*	-1%	0%	11%
Cc1nnc(SCC(=O)c2cc(C)n(-c3ccc4c(c3)OCO4)c2C)s1	36*	5%	18*	u	-12%	0%
CC1CC1C(=O)OCC(=O)Nc1cccc([N+](=O)[O-])c1 (configuration not stated)	65*	0%	32*	-7%	7%	-8%
COc1ccc(NC(=O)/C=C/C(=O)O)c([N+](=O)[O-])c1	10	1%	10	5%	5%	u
Cc1noc(NS(=O)(=O)c2ccc(N/C=C\C(=O)c3ccc4c(c3)OCO4)cc2)c1C	72*	-2%	37*	15%	-2%	-15%
